Coupling enz = qHTS Assay for Inhibitors of Fructose-1,6-bisphosphate Aldolase from Giardia Lamblia: Coupling assay counterscreen; coupling enzyme system counterscreen, AmpLite Red fluorescence; AID 2472, 2010; hit rate 0.67% among 290,000; activity change, negative = inhibition, % at 58.2 µM, hits read low; in the data active means activity change below about -30%
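Fluorescence at 525 nm excitation and 598 nm emission measured inhibition of the coupled detection system without aldolase. Compounds (at 57.5 uM final) were preincubated 10 min at room temperature with coupling enzyme reagent before a 20 min substrate/AmpLite Red step.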
ALDH1A1 block = qHTS Assay for Inhibitors of Aldehyde Dehydrogenase 1 (ALDH1A1) | Aldehyde dehydrogenase 1A1 (Homo sapiens), P00352 | Purified ALDH1A1, NADH fluorescence, propionaldehyde substrate | Potency, µM (highest dose often 75.3 µM), for the others: top-dose activity, negative = inhibition, most hits filed as inhibitors | hit rate 7.3% among 220,000 | AID 1030, 2008;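 further: potency means the concentration at half of the fitted maximal effect; plate controls were no enzyme wells and a reference inhibitor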
Sfp inh = qHTS Assay for Inhibitors of Bacillus subtilis Sfp phosphopantetheinyl transferase (PPTase). AID 1490, 2009. Biochemical Sfp PPTase activity, qHTS. Potency, µM, for the others: largest response in the series, negative = inhibition, actives largely listed as inhibitors. hit rate 3.5% among 310,000; active means well fitted curve in the direction sought with a large enough effect; inconclusive means small, poorly fitted or top-dose-only effect, or another doubt; inactive means no such curve, though single readings can be large; an effect the other way counts as inactive or inconclusive;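 further: the enzyme is Sfp with the accession as filed and its product quenches rhodamine fluorescence; potency means the concentration at half of the fitted maximal effect; 0% = enzyme reaction without inhibitor and -100% = no enzyme wells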
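Step 1, compound plus 15 nM Sfp-PPTase, 15 min, room temperature. Step 2, add rhodamine-CoA (5 uM) and BHQ-2-YbbR (12.5 uM). Step 3, read 525/598 nm fluorescence at 0 and 30 min.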
JMJD2E inh = qHTS Assay for Inhibitors of Human Jumonji Domain Containing 2E (JMJD2E) | Lysine-specific demethylase 4E (Homo sapiens), B2RXH2 | JMJD2E catalytic domain, FDH-coupled NADH fluorescence (FDH is formaldehyde dehydrogenase) | Potency, µM (titrated, usually from 57.1 µM), inactives show at the top dose activity change, negative = inhibition, most hits filed as inhibitors | hit rate 1.6% among 230,000 | AID 2147, 2009;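 further: potency means the concentration at half of the fitted maximal effect; 0% = wells with enzyme and -100% = buffer wells without enzyme; nearly all actives have a fitted effect of over 50% in size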
Target sequence (B2RXH2 1-337 limits assumed): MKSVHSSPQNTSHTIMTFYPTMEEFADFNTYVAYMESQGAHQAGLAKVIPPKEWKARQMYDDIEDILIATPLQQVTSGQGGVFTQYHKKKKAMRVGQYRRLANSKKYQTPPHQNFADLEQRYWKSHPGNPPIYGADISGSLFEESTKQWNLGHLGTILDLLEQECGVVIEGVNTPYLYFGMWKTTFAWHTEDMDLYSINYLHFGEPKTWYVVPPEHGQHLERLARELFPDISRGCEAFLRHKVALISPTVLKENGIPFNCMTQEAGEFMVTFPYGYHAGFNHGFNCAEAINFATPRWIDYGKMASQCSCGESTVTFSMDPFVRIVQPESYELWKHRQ
GoLoco inh red = qHTS Assay for Inhibitors of RGS12 GoLoco Motif Activity (Red Fluorophore). Guanine nucleotide-binding protein G(i) subunit alpha-1 (Homo sapiens), P63096. Gai1:RGS12 GoLoco peptide FP, rhodamine, 10 min. Potency, µM (series often up to 61.6 µM), inactives show top-dose activity, negative = inhibition, hits mostly inhibitors. hit rate 0.44% among 230,000; active means well fitted inhibition curve with a large enough effect, not every such curve was filed as active; inactive means no such curve, though single readings can be large or run the other way; further: potency means the concentration at half of the fitted maximal effect; nearly all actives have a fitted effect of over 30% in size
Target sequence (P63096 whole entry, looked up): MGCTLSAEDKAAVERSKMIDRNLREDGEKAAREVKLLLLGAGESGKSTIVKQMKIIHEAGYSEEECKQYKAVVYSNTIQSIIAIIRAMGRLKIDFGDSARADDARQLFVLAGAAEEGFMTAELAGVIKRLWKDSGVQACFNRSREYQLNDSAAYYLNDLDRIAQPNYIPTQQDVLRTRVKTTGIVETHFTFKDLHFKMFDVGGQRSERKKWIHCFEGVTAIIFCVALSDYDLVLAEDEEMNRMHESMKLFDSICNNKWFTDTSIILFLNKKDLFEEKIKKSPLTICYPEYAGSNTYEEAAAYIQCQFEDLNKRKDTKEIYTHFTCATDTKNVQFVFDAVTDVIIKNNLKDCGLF
NPSR antagonist = qHTS Assay for Antagonists of the Neuropeptide S Receptor: cAMP Signal Transduction | CHO-NPSR cells, cAMP TR-FRET, antagonist mode | Potency, µM (doses to about 38.3 µM), inactives show top-dose activity change, negative = inhibition, usual class: inhibitors | AID 1461, 2008 | hit rate 1% among 220,000; active means well fitted curve in the direction sought with a large enough effect; inconclusive means small, poorly fitted or top-dose-only effect, or another doubt; inactive means no such curve, though single readings can be large; an effect the other way counts as inactive or inconclusive; further: potency means the concentration at half of the fitted maximal effect; nearly all actives have a fitted effect of over 50% in size
An asterisk follows results filed as active; i = inactive; ? = inconclusive; nt = no result given; [ ] = remark or other dose. Hits are enriched below; roughly 8.5% of the tested compounds scored in any of these assays. Unless noted, the call rests on the fitted dose curve; in most records, active means well fitted inhibition curve with a large enough effect (not every such curve was filed as active); inconclusive means small, poorly fitted or top-dose-only effect, or another doubt; inactive means no such curve, though single readings can be large or run the other way. Unless noted, on the % scale 0 is the no-effect control and ±100 the full control effect.

SMILES	Coupling enz	ALDH1A1 block	Sfp inh	JMJD2E inh	GoLoco inh red	NPSR antagonist
CCOC(=O)c1nnn(-c2nonc2N)c1CNC(C)C	3	-2%	-5%	11%	3%	4%[7.67 µM]
COc1cccc(Cn2c(Oc3cccc(C)c3)nc3c2c(=O)n(C)c(=O)n3C)c1	0	?	?	6%	6%	-26%[46.1 µM]
CC(Sc1nnc(-c2ccco2)n1C)C(=O)N1C(C)CCCC1C (configuration not stated)	4	nt	-6%	nt	nt	nt
CCSC1=C(C#N)C(c2cccc(O)c2)CC(=O)N1 (configuration not stated)	7	-3%	-6%	-5%	1%	-2%[46.1 µM]
CCOc1cc(C(=S)N2CCOCC2)cc(Br)c1OS(=O)(=O)c1ccccc1	-3	nt	79µM*	nt	nt	nt
CCOC(=O)c1cc(-c2ccccc2)sc1NC(=O)CC	2	?	-21%	-2%	2%	-21%
O=C(Nc1nccs1)c1ccccn1	-3	-7%	79µM*	26%	6%	5%
CC(C)CCNC(=O)CCCOc1cc(=O)n(C)c2ccccc12	3	-1%	3%	-1%	0%	-14%[46.1 µM]
COc1cccc(C(c2c(C)[nH]n(-c3ccccc3)c2=O)c2c(C)[nH]n(-c3ccccc3)c2=O)c1O	nt	-1%	15%	-19%	13%	0%[46.1 µM]
CCc1ccc(C(=O)Cn2ncc(Cl)c(Cl)c2=O)cc1	4	14µM*	-2%	2%	14%	?
COc1ccc(-n2c(C)c(C)c3c(N)ncnc32)cc1	0	nt	5%	nt	nt	nt
NS(=O)(=O)Oc1ccccc1	0	nt	12%	nt	nt	nt
CCOC(=O)c1ccc(NC(=O)CC2OCCN(CC)C2=O)cc1 (configuration not stated)	0	1.8µM*	-7%	-6%	4%	?
O=C(Nc1ccccc1C(=O)Nc1ccccc1)c1cccs1	1	nt	15%	nt	nt	nt
O=C(Nc1cccc([N+](=O)[O-])c1)c1ccc2c(c1)C(=O)N(c1ccccn1)C2=O	1	nt	-16%	nt	nt	nt
CCOc1ccc2nc(SC3CC(=O)N(c4ccc(OC)cc4OC)C3=O)sc2c1 (configuration not stated)	-2	25µM*	-1%	-29%	18%	0%
O=C(CSc1ccccc1)N1CCN(C(=O)c2ccco2)CC1	2	?	15%	18%	2%	11%
CC(=O)NC(=S)Nc1ccc(S(=O)(=O)Nc2ncccn2)cc1	5	nt	23%	-1%	1%	-4%
CC(=O)Nc1ccc(NC(=O)c2nc(S(=O)(=O)Cc3ccccc3)ncc2Cl)cc1	nt	nt	-26%	nt	nt	nt
CCN(CC(=O)Nc1ccc2c(c1)OCCO2)Cc1cc(=O)n2ccsc2n1	-3	20µM*	-16%	?	17%	13%
CCc1cccc(NC(=S)N(CCOC)C(C)c2ccco2)c1 (configuration not stated)	-21	nt	56µM*	-2%	3%	-57%
CCCc1cc(C(=O)Nc2sc(C(C)=O)c(C)c2C(=O)OCC)no1	-1	25µM*	-21%	5%	2%	-12%[46.1 µM]
Cc1cc2c(c(=O)n1Cc1ccccc1)C1O[C@](c3ccsc3)(Cc3ccccc31)O2	-9	nt	-7%	nt	nt	nt
COc1cc([C@@H]2c3cc4c(cc3[C@@H](OC3OC5COC(C)OC5C(O)C3O)[C@H]3COC(=O)[C@H]23)OCO4)cc(OC)c1O (some centres not stated)	nt	-1%	34%	nt	-17%	nt
N#CC1=C(N)Oc2ccc3ccc(O)cc3c2C1c1ccsc1 (configuration not stated)	-4	?	-8%	-4%	13µM*	-18%
SMILES	Coupling enz	ALDH1A1 block	Sfp inh	JMJD2E inh	GoLoco inh red	NPSR antagonist
C=CCc1ccc(OCCOCCOc2ccc(C)cc2[N+](=O)[O-])c(OC)c1	-2	25µM*	11%	4%	2%	-16%[46.1 µM]
Cc1cc(C)c(NC(=O)C2CCCN(S(=O)(=O)c3c(C)noc3/C=C/N(C)C)C2)c(C)c1 (configuration not stated)	nt	nt	14%	nt	nt	nt
Cc1ccc(S(=O)(=O)N2CCN(C(=O)c3ccco3)CC2)cc1	4	nt	5%	nt	nt	nt
O=C(CCN1CCOCC1)c1ccc(Cl)cc1	4	0.089µM*	-13%	-7%	5%	0%
C[N+]1(CCOc2ccc([N+](=O)[O-])cc2)CCOCC1	-2	-2%	-5%	-21%	18µM*	3%[46.1 µM]
NNc1ccc(Cl)nn1	0	18µM*	45µM*	-12%	-25%	-17%
Cc1cc(C)n(CC(O)Cn2c3ccccc3c3ccccc32)n1 (configuration not stated)	-20	?	50µM*	13%	32%	?
CCOC(=O)c1sc2ncnc(Nc3cccc(C(=O)O)c3)c2c1C	10	nt	16%	nt	nt	nt
Cn1cc(/C=C(\NC(=O)c2ccccc2Cl)C(=O)NCCCn2ccnc2)c2ccccc21	nt	nt	-2%	nt	nt	nt
CSc1nc(=S)c2[nH]c(=S)[nH]c2[nH]1	-6	1.4µM*	2.5µM*	11µM*	-27%	?
COc1ccc(C(=O)c2cnc3ccccc3c2-c2ccccc2)cc1	nt	1.4µM*	-13%	-9%	5%	-28%[46.1 µM]
Cc1ccc(NS(=O)(=O)c2cccc([N+](=O)[O-])c2)nc1	-1	11µM*	-1%	?	4%	-8%
CC(=O)NCCc1nc2ccccc2[nH]1	-3	4%	12%	0%	10%	0%[46.1 µM]
COC(=O)c1c(NC(=O)C(Cl)Cl)sc2c1C(C(=O)OC)CC2 (configuration not stated)	4	0.89µM*	-18%	-7%	16%	56%
Cc1ccc(S(=O)(=O)Nc2c3ccccc3nc(=O)n2-c2ccccc2)cc1	2	?	-6%	0%	-7%	13%[46.1 µM]
COc1ccc(Cl)cc1S(=O)(=O)N1CCC(C(=O)NCCC2=CCCCC2)CC1	nt	nt	5%	nt	nt	nt

High-throughput results from PubChem BioAssay.
